Screening data as filed in PubChem.
Jurkat NFkB inh = inhibitors of induced NF-kB luciferase reporter, primary screen, TCR NF-kB activation inhibitor project, cell-based, luminescence, uHTS; inhibition, % at 4 µM; Jurkat, PMA/ionomycin-induced NF-kB luciferase reporter; AID 435003, 2010; hit rate 0.53% among 330,000; in the data active = inhibition above about 50%
Mdm2-MdmX inh = inhibitors of human Mdm2-MdmX association, primary screen, cell-based, luminescence, split luciferase, SaOS-2, uHTS; SaOS-2 split-luciferase Mdm2/MdmX complementation; inhibition, % at 8 µM; hit rate 3% among 330,000; AID 485346, 2010;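 active = inhibition of at least 50% at 8 µM in the primary screen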
Target sequence (O15151 whole entry, looked up): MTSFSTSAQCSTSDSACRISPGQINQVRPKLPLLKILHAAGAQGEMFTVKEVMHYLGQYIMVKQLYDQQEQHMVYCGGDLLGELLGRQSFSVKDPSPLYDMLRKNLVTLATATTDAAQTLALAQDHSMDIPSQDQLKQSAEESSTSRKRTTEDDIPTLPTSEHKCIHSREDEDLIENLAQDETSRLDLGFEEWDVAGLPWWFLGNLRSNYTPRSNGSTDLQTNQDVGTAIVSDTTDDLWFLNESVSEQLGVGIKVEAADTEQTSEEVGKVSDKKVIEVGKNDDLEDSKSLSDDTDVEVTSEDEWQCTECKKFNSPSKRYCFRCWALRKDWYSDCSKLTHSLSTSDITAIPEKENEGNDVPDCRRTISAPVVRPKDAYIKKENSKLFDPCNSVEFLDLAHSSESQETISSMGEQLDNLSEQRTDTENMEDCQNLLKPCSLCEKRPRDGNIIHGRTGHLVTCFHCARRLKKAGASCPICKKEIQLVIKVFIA
Target sequence (Q00987 whole entry, looked up): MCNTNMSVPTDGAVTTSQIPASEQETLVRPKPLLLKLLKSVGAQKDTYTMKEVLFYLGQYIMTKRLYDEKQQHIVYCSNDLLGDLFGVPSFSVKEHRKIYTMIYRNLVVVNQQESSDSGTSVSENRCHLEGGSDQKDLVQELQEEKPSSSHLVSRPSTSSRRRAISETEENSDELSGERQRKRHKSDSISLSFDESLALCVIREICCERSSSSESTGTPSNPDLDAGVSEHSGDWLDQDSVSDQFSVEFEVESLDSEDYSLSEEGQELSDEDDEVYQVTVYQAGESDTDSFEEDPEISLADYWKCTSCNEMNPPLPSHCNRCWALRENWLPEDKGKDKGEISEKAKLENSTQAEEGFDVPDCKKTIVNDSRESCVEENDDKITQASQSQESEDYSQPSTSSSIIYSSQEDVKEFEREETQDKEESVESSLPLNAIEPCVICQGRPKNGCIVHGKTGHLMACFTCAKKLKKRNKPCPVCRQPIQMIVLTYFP
Beta apoptosis = inhibitors of cytokine-induced beta cell apoptosis, primary screen, luminescence; INS-1E cytokine-induced death, ATP luminescence, 48 h; percent of positive-control rescue, neutral wells zero; protection from apoptosis, % (concentration not given with the values); hit rate 0.8% among 300,000;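 active = Every replicate reaches about 75%, or at least half do and their mean reaches it too, limit read from the data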;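 also: 0% = cytokine-treated negative control wells and 100% = positive control rescue; higher means more ATP so stronger rescue from cytokine killing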
CSC inhib = cancer stem cell viability inhibitors, primary screen, luminescence; cancer stem cell-like cells viability; inhibition, % at 7.5 µM; hit rate 1.1% among 300,000; in the data active = inhibition above about 75%; tested in HMLE shEcad cells
697 NFkB inh = inhibitors of PMA/ionomycin-induced NF-kB reporter, 697 cells, primary screen, B-cell NF-kB inhibitor project, cell-based, luminescence, uHTS | inhibition, % at 4 µM | 697 B-cell NF-kB luciferase reporter, 16 h | hit rate 0.33% among 330,000; in the data active = inhibition above about 35%
Gli-Sufu antag = Gli-Sufu pathway antagonists, primary screen, luciferase luminescence, Sufu-KO-LIGHT cells, uHTS; Sufu-KO-LIGHT fibroblasts, Gli luciferase reporter luminescence; inhibition, % at 5 µM; hit rate 0.74% among 340,000; AID 588413, 2011;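 active = inhibition above about 55%, limit read from the data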;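 also: 0% = DMSO-treated cells and 100% = wells with medium but no cells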
Gli-Sufu confirm = Gli-SUFU pathway antagonists, confirmation, single concentration, luciferase luminescence, Sufu-KO-LIGHT cells; shares compounds with Gli-Sufu antag; Gli luciferase reporter; inhibition, % at 5 µM; hit rate 40% among 2,500; AID 602428, 2012;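 active = mean inhibition at 5 µM reaching about 45%, limit read from the data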;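 also: plate controls were DMSO-treated cells for no effect and wells lacking cells for full effect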
Gli cytotox = cytotoxicity in Sufu-KO-LIGHT cells, confirmation, cytotoxicity control for Gli-SUFU antagonist project, cell-based, ATP luminescence, single concentration; shares compounds with Gli-Sufu antag; cytotoxicity, % at 5 µM; hit rate 32% among 2,500; AID 651994, 2013;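 active = mean cytotoxicity at 5 µM above about 25%, limit read from the data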;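 also: cells exposed to compound overnight for roughly 16 to 18 hours; plate controls were DMSO wells with cells for no effect and medium without cells for full effect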
Wnt3a counter = Wnt3a reporter signal inhibition, confirmation, counter-screen for Gli-SUFU antagonist project, Wnt-LIGHT cells, luminescence, single concentration; shares compounds with Gli-Sufu antag; Wnt3a-driven luciferase reporter; inhibition, % at 6.25 µM; hit rate 20% among 2,500; AID 651995, 2013;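 active = mean inhibition above about 25%, limit read from the data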
* marks the source's active call; other numbers are inactive results; x = no result shown. A selection: hits, their analogues and other compounds. The true share with any hit is near 4.5%.

SMILES | Jurkat NFkB inh | Mdm2-MdmX inh | Beta apoptosis | CSC inhib | 697 NFkB inh | Gli-Sufu antag | Gli-Sufu confirm | Gli cytotox | Wnt3a counter
O=C(c1ccc(Cl)cc1)N1CCN(c2ccnc3cc(Cl)ccc23)CC1 | x | x | x | x | x | 67* | 69* | 18 | 4
CCC(NC(=O)NCc1ccccc1)(C(F)(F)F)C(F)(F)F | -6 | -16 | 2 | -3 | -16 | 52 | 9 | 27* | -12
Cc1nnc(-c2ccc(N3CCOCC3)c([N+](=O)[O-])c2)o1 | -8 | 4 | 3 | x | 13 | -2 | x | x | x
CCCCc1nnc(NC(=O)CSCc2cc(=O)n3cc(C)sc3n2)s1 | 1 | 13 | 1 | 1 | 3 | 51 | 14 | 10 | -12
CCOc1ccc(NS(=O)(=O)c2ccc(C(=O)N3CCCC(C)C3)cc2)cc1 (stereo not given) | -1 | 20 | x | -11 | -20 | 57* | 27 | 2 | -13
O=C(CN1C(=O)c2cccc3cccc1c23)N1CCN(c2ccccc2)CC1 | 1 | 3 | -6 | -9 | 22 | 93* | 21 | 5 | -16
COc1ccc(Br)cc1[C@H]1[C@@H]2C=CCC[C@@]2(C)C(=O)N1Cc1ccccc1 | 10 | 5 | 5 | 39 | -16 | 10 | x | x | x
O=C(c1ccc(OC2CCN(Cc3ccc(F)cc3)CC2)cc1)N1CCCC1 | 4 | 17 | -2 | 10 | -4 | 55* | 16 | 8 | 11
Cn1cnnc1SCc1ccc(C(=O)N=Nc2c(O)n(Cc3ccc(Cl)cc3)c3ccccc23)cc1 | -10 | 30 | 9 | 29 | -43 | 52 | 22 | 6 | -5
CN(C)P(=O)(Nc1cccc2ccccc12)Nc1cccc2ccccc12 | 6 | 36 | 17 | -11 | -15 | 51 | 29 | 16 | -34
COc1ccc(C(=O)NC2CCCc3c2cnn3-c2ccccc2F)cc1OC (stereo not given) | 24 | 19 | 20 | -8 | -8 | 56* | 24 | 6 | -7
COc1ccccc1N1CCN(C2CCCN(C(=O)CCc3c(C)noc3C)C2)CC1 (stereo not given) | -8 | 5 | -3 | -10 | -32 | 4 | x | x | x
O=C(NC(C(=O)N/N=C/c1ccccn1)c1n[nH]c(=O)c2ccccc12)c1ccccc1 (stereo not given) | 3 | 20 | -3 | -17 | 18 | 3 | x | x | x
Cc1ccc([N+](=O)[O-])cc1N=Nc1c(-c2ccc([N+](=O)[O-])cc2)[nH]n(C(N)=S)c1=O | x | x | x | x | x | 58* | 60* | 3 | 47*
CCOC(=O)C1(CCOc2ccccc2)CCN(CC(O)CO)CC1 (stereo not given) | -8 | 4 | -6 | -1 | -14 | 11 | x | x | x
Cc1ccc(S(=O)(=O)N2CCOC2CNC(=O)C(=O)NCc2ccccn2)cc1 (stereo not given) | -3 | 36 | -3 | -4 | 7 | -1 | x | x | x
O=C(Cc1ccccc1)Nc1ccc2c(c1)OC1(CCCC1)O2 | -72 | -110 | -3 | -7 | -92 | -75 | x | x | x
CC1(C2CC2)NC(=O)N(CC(=O)N2CCN(c3ccccc3Cl)CC2)C1=O (stereo not given) | -11 | -9 | x | x | -26 | -22 | x | x | x
O=C1NN(c2ccccc2)C(=O)/C1=C/c1ccc(-c2ccc(C(=O)O)cc2)o1 | 0 | 11 | x | -8 | -2 | -6 | x | x | x
CC(C)NC(=O)c1ccc2c(=O)n(C3CCCC3)c(=S)[nH]c2c1 | -10 | -42 | -5 | 0 | 11 | 8 | x | x | x
O=C(Cn1c(=O)oc2ccccc21)Nc1ccc(S(=O)(=O)N2CCCCC2)cc1 | -11 | 8 | 7 | 1 | 2 | 54 | 11 | 7 | -21
Cc1cc(NC(=O)CSc2cc(Cl)ccc2Cl)n(-c2ccccc2)n1 | 12 | 12 | -2 | x | -1 | 52 | 22 | 7 | -5
Nc1[nH]n2c(=O)cc(-c3ccccc3)nc2c1N=Nc1ccc(S(N)(=O)=O)cc1 | 3 | 19 | 4 | -8 | 22 | -3 | x | x | x
Cc1ccc(S(=O)(=O)N2CCOC23CCN(C(=O)C(=O)NCc2ccccc2)CC3)cc1 | 7 | 12 | -3 | 1 | 8 | 1 | x | x | x
O=C(COc1cccc(C(F)(F)F)c1)NNC(=O)c1ccc(=O)[nH]c1 | -15 | 22 | -1 | 6 | 3 | 7 | x | x | x
SMILES | Jurkat NFkB inh | Mdm2-MdmX inh | Beta apoptosis | CSC inhib | 697 NFkB inh | Gli-Sufu antag | Gli-Sufu confirm | Gli cytotox | Wnt3a counter
COc1cccc(CNC(=O)C(NS(=O)(=O)c2ccc3c(c2)CCN3C(C)=O)C(C)C)c1 (stereo not given) | -6 | 11 | 1 | -5 | -11 | 61* | -3 | 24 | -31
Cc1nn(C)c(C)c1/C=C/C(=O)c1ccc(Cl)cc1Cl | 37 | 8 | 50 | -1 | -18 | 64* | 63* | 23 | -5
O=C(CSc1nnc(-c2ccccc2)o1)NC1CCCC1 | -1 | 0 | 0 | 5 | 14 | -9 | x | x | x
O=C(N/N=C/c1cc(Cl)ccc1O)C(=O)Nc1ccccc1OC(F)(F)C(F)F | x | x | 89* | 96* | x | 55* | 64* | 46* | 64*
CC1CN(S(=O)(=O)c2cccc(C(=O)N3CCC(C(N)=O)CC3)c2)CC(C)O1 (stereo not given) | 11 | 1 | 0 | -14 | 23 | 13 | x | x | x
Cc1cc(Br)ccc1N=C1NC(=O)CS1 | 5 | -4 | -1 | 9 | -5 | 1 | x | x | x
CCC(=O)Nc1ccc(-c2csc(C)n2)cc1 | -32 | -30 | -4 | -5 | -24 | -50 | x | x | x
COc1ccc(CCN(C(=O)C(F)(F)F)C(C(=O)NC2CCCC2)c2cccs2)cc1 (stereo not given) | -6 | -4 | 0 | 4 | -37 | 51 | 10 | 21 | -10
Cc1cc(C)c(NC(=O)CNC(=O)COC(=O)C2=COCCO2)c(C)c1 | -9 | 6 | -1 | -10 | -3 | 52 | 14 | 15 | -3
O=S1(=O)N=C(c2ccccc2)C=C(c2ccccc2)N1 | x | 33 | x | x | 10 | 4 | x | x | x
Cc1c(Cl)cccc1NC(=O)CCN1CCC(C(N)=O)CC1 | 3 | -2 | -1 | -15 | 15 | 57* | 21 | 3 | 19
